Results on 60 compounds are retold here after PubChem BioAssay AID1529 (NMMLSC, 2009).

The structures appear in SMILES notation. Hit rate of the full screen: of about 290,000 compounds, about 4,200 (1.4%) were called active. Shown is part of a subset that was picked to be rich in actives. A number with no mark means an inactive call.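 Rule for the calls: active = binding response more than 3 SD above or below the average of its plate-row segment, actives on both sides; inconclusive = wells at one plate position flagged as instrument error; inactive = the rest.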

The target in this assay is Mitogen-activated protein kinase kinase kinase 3 (Homo sapiens) (UniProt Q99759). Put plainly: compounds raising or lowering MEK5 association with MEKK3 PB1 – biochemical, wildtype MEKK3, multiplex bead flow cytometry, Alexa488-MEK5, primary screen (AID 1529).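 Note: Alexa488 bead fluorescence after subtracting the streptavidin-only scavenger bead signal.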 To be noted: bead-based flow cytometry, Alexa488-MEK5 binding to MEKK3; at 10 µM; actives lie on both sides; 0 = blocked by unlabeled MEK5, 100 = vehicle. For orientation: A flow cytometer gives signals particle by particle.
Chain of Mitogen-activated protein kinase kinase kinase 3 (Homo sapiens) (Q99759 whole entry, looked up): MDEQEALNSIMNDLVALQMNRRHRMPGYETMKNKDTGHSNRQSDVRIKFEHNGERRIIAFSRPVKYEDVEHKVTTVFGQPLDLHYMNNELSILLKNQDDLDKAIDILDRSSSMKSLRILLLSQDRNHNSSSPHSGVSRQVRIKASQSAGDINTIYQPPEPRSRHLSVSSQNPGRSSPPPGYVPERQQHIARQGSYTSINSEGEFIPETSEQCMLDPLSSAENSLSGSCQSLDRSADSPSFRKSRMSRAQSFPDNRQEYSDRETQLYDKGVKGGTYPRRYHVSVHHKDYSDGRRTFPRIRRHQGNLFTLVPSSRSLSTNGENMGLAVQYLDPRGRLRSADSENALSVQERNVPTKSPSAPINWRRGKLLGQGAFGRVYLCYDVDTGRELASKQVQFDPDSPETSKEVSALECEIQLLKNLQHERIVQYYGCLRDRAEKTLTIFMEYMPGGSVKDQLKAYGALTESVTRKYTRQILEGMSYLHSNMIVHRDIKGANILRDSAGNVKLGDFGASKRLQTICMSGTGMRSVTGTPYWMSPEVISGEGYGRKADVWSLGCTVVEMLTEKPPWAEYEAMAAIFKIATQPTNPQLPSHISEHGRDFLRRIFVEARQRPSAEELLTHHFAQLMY
`CCN(CC)CCCNC(=O)c1cn(C)c2ccc(S(=O)(=O)N(C)C3CCCCC3)cc2c1=O`: the binding response (% of control) is 100%.

For `Cc1cc(=O)n2nc(N3CCCC(C(=O)NCc4ccc(Cl)cc4)C3)sc2n1` (stereo not given), the binding response (% of control) was 99%.

Turning to `Cc1[nH]n(-c2ccccc2)c(=O)c1/C=N/NC(=O)c1ccoc1C`, the binding response (% of control) was 108%.

`CC1(OC(=O)C2CCCC2)C(=O)C=C2C=C(c3ccc(C#N)cc3)OC=C2C1=O` (stereo not given): the binding response (% of control) was 94%.

As to `N/C(=N\OS(=O)(=O)c1cccc([N+](=O)[O-])c1)c1ccncc1`, the binding response (% of control) was 145% (active).

Consider `CCCn1c(=N)n(CC(=O)c2ccc(Cl)c(Cl)c2)c2ccccc21`, for which the binding response (% of control) is 109%.

As for `COCOc1cc(O)c(C(=O)/C=C/c2ccc(OCOC)c(OCOC)c2)c(OCOC)c1`, the binding response (% of control) was 104%.

As to `O=C(Nc1c2c(nn1-c1cccc(Cl)c1)CS(=O)(=O)C2)c1cccs1`, the binding response (% of control) is 82%.

Turning to `Cc1ccc(S(=O)(=O)N(C)CC(=O)OCC(=O)Nc2ccccc2)cc1`, the binding response (% of control) was 94%.

`CSCCC(Nc1ccc(S(=O)(=O)N2CCOCC2)cc1[N+](=O)[O-])C(=O)OCC(=O)N(C(C)C)C(C)C` (stereo not given): the binding response (% of control) was 98%.

On to `COC(=O)c1nc2n(n1)C(c1ccc([N+](=O)[O-])cc1)C(C(=O)Nc1ccc(Cl)cc1)=C(C)N2` (stereo not given), for which the binding response (% of control) was 139% (active).

On to `CCOC(=O)CNC(=O)CSc1ncccc1-c1nc2ccccc2[nH]1`, for which the binding response (% of control) was 108%.

For the compound `COc1ccc(S(=O)(=O)Nc2ccccc2C(=O)N2CCCC2)cc1C`, the binding response (% of control) was 104%.

Take `Cn1c(=O)c2sccc2n(Cc2ccc(Br)cc2)c1=O`: the binding response (% of control) is 101%.

With `COc1ccc(CCn2c(NN=C3CCCC3)nc3c2c(=O)[nH]c(=O)n3C)cc1`, the binding response (% of control) is 44% [inhibitor] (active).

On to `COc1ccc2nc(Nc3nc(-c4cc5ccccc5oc4=O)cs3)sc2c1`, for which the binding response (% of control) is 82%.

With `Fc1ccccc1/C=N/Nc1cc(N2CCCCC2)ncn1`, the binding response (% of control) was 105%.

On to `C=C1CCN([C@@H](Cc2ccccc2)C(=O)N2CCOCC2)S(=O)(=O)c2ccccc21`, for which the binding response (% of control) was 105%.

Regarding `Cc1occc(=O)c1OCc1c(Cl)cccc1Cl`, the binding response (% of control) was 102%.

For the compound `COc1ccc(S(=O)(=O)NC(C)c2ccccc2)cc1C(=O)N1CCCCC1` (stereo not given), the binding response (% of control) is 103%.

For the compound `N#C/C(=C\C1=C(N2CCOCC2)C(=C\c2ccccc2)/CC1)C(=O)Nc1ccccc1F`, the binding response (% of control) is 8% [inhibitor] (active).

For `Nc1nc(SCc2cccc(Br)c2)n[nH]1`, the binding response (% of control) is 105%.

Take `Cc1ccc(-c2nc(-c3ccncc3)no2)c(C)c1`: the binding response (% of control) is 102%.

Regarding `O=C(COC(=O)c1ccc(N2CCCC2=O)cc1)c1ccc(OC(F)F)cc1`, the binding response (% of control) is 1% [inhibitor] (active).

In the case of `C=CCn1c(=S)sc2c(=O)[nH]c(C)nc21`, the binding response (% of control) is 131% (active).

For `O=C(O)C(c1ccccc1)N1C(=O)/C(=C\c2ccc(-c3cccc(Cl)c3)o2)SC1=S` (stereo not given), the binding response (% of control) is 96%.

For `O=C(NCc1ccccc1)C1=C[C@@H](c2ccccc2)C[C@@H](OCCCCO)O1`, the binding response (% of control) was 101%.

Consider `CCOC(=O)CC1C(=O)NCCN1c1nc2c(C)cccn2c(=O)c1/C=C1\SC(=S)N(C(C)CC)C1=O` (stereo not given), for which the binding response (% of control) is 93%.

For `CC1=C(N2CCN(c3ncccn3)CC2)CCC1=O`, the binding response (% of control) is 103%.

In the case of `CCOC(=O)Cc1csc(NC(=O)CSc2nc(C)cc(=O)[nH]2)n1`, the binding response (% of control) is 58% [inhibitor] (active).

As for `Cc1cccc(Nc2nc(NCCO)nc(N3CCCC3)n2)c1`, the binding response (% of control) is 106%.

As for `Cc1ccc(Cn2c(C)c3cnn(CC(=O)NCc4ccccn4)c(=O)c3c2C)cc1`, the binding response (% of control) is 100%.

Consider `CC1(C(=O)O)CCC(C(=O)Nc2ccc(Cl)c(Cl)c2)C1(C)C` (stereo not given), for which the binding response (% of control) was 103%.

Regarding `CCOC(=O)N1CCN(CC(=O)n2c(C)c(C)c3ccccc32)CC1`, the binding response (% of control) is 124% (active).

Turning to `COCCc1nn2c(=O)cc(COC(=O)c3cc(OC)c(OC)c(OC)c3)nc2s1`, the binding response (% of control) is 95%.

On to `CCOC(=O)c1ccc(NC(=O)CNC(=O)c2ccco2)cc1`, for which the binding response (% of control) was 108%.

Turning to `COC(=O)c1ccc(C(=O)OC)c(NC(=S)N2CCN(c3ccc(F)cc3)CC2)c1`, the binding response (% of control) is 97%.

Take `Cc1ccc2nc(Nc3ncc4c(n3)CC(C)(C)CC4=O)nc(C)c2c1`: the binding response (% of control) was 102%.

As for `COc1ccc(C(=O)C[n+]2ccc(N)c(C)c2C)cc1`, the binding response (% of control) is 92%.

Regarding `O=C(NCCN1CCN(C(=O)c2cccc([N+](=O)[O-])c2)CC1)C(=O)NCc1ccc(Cl)cc1`, the binding response (% of control) is 105%.

With `Cc1ccccc1CCN(CC(=O)NC1CCCCC1)C(=O)c1csnn1`, the binding response (% of control) is 142% (active).

Regarding `COc1ccc(CNC(=O)c2nnn(CC(=O)Nc3cc(C)cc(C)c3)c2N)cc1`, the binding response (% of control) was 100%.

`CC(C)(C)c1nnc(NC(=O)C2c3ccccc3Oc3ccccc32)s1`: the binding response (% of control) is 45% [inhibitor] (active).

Turning to `CCOC(=O)/C=C/c1ccc(C(F)(F)F)cc1S(=O)(=O)NC(C)(C)C`, the binding response (% of control) is 100%.

Take `CCOC(=O)c1c(-c2ccccc2)oc2cc(Br)c(O)c(C=O)c12`: the binding response (% of control) is 98%.

Regarding `Cn1c(SCc2nc3ccccc3s2)nnc1-c1ccc2c(c1)OCO2`, the binding response (% of control) was 19% [inhibitor] (active).

For `Cn1ccnc1-c1nnn(-c2ccc(F)cc2)n1`, the binding response (% of control) is 95%.

Regarding `COc1ccc(S(=O)(=O)N2CCOC2CNC(=O)C(=O)NCc2ccc(F)cc2)cc1` (stereo not given), the binding response (% of control) is 98%.

On to `CCc1c(C)sc(NC(=O)c2cccs2)c1C(N)=O`, for which the binding response (% of control) is 100%.

Regarding `CCc1nnc(NC(=O)CCN(c2ccc(C)cc2)S(=O)(=O)c2ccccc2)s1`, the binding response (% of control) was 108%.

Regarding `CC1CCC(NC(=O)c2ccc(N3CCCC3=O)cc2)CC1` (stereo not given), the binding response (% of control) was 104%.

On to `O=C(c1ccco1)N1CCN(c2cccc(Cl)c2)CC1`, for which the binding response (% of control) is 2% [inhibitor] (active).

As for `CC1CCCN(CC(=O)Nc2cc(Cl)ccc2Oc2ccccc2)C1` (stereo not given), the binding response (% of control) was 107%.

In the case of `O=C(CN1C(=O)CSC1=O)N1CCCC(Nc2ccc(F)cc2)C1` (stereo not given), the binding response (% of control) was 102%.

In the case of `COc1ccc(C(=O)OCC(=O)Nc2cccc(C(C)=O)c2)cc1OC`, the binding response (% of control) was 100%.

In the case of `CN(C(=O)c1cc2c(=O)n3ccccc3nc2s1)C1CCCCC1`, the binding response (% of control) is 100%.

Regarding `COc1ccccc1N1CCN(Cc2ccc(OC)c3ccccc23)CC1`, the binding response (% of control) was 105%.

Turning to `CN(C)C(=O)CCC(=O)N1CCCCC1C(=O)Nc1ccc(Oc2ccccc2F)cc1` (stereo not given), the binding response (% of control) is 105%.

As to `CCOC(=O)C1CCN(C(=O)c2ccccc2N(C)S(=O)(=O)c2ccccc2)CC1`, the binding response (% of control) was 105%.

As to `CCOC(=O)N1CCN(C(=O)CNC(=O)Cc2ccc(Cl)cc2)CC1`, the binding response (% of control) is 99%.
